In one experiment the test system is MCC-13. As to the kind of experiment: qHTS assay to identify novel small-molecules to repurpose for Merkel cell carcinoma treatment (AID 1296009). Also: nearly all actives have a fitted effect of over 60% in size. The note with it: MCC and control cell lines, CellTiter-Glo viability, 72 h; series mostly up to 46 µM. Summed up:
(§1)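 Cell viability, measured as CellTiter-Glo luminescence, was normalized between DMSO and no-cell wells. The cells had been exposed to 8- or 11-point compound dilutions for 72 hr at 37 degree celsius.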

The next experiment concerns MCC-26. Described as above. The note with it: MCC and control cell lines, CellTiter-Glo viability, 72 h; series mostly up to 46 µM. Summed up: as §1
On the technique in general: In ATP-based viability assays light output follows the ATP content of the culture.

For a further experiment, the system named is MKL-2. Described as above. The conditions noted are these: MCC and control cell lines, CellTiter-Glo viability, 72 h; series mostly up to 46 µM. The method in brief: as §1
Another experiment deals with WaGa. The description is as above. The note with it: MCC and control cell lines, CellTiter-Glo viability, 72 h; series mostly up to 46 µM. The method in brief: as §1
The test system of the next experiment is CASKI. The experiment in a line: Primary qHTS to identify gynecologic anti-cancer compounds using libraries of approved drugs and bioactive compounds (AID 1345084). Also: nearly all actives have a fitted effect of over 55% in size. The note with it: Gynecologic cancer cell panel viability, ATPlite luminescence, 48 h; series mostly up to 57.5 µM. Summed up:
(§2)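 Cells, 1,000 per well, plated 16 h, then exposed 48 h at 37 C to compounds. Viability by ATPlite luminescence after 15 min at room temperature.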
(In qHTS, concentration-response curves come from the screen itself.)

The subject of another experiment is Es-2. The description is as above. The conditions noted are these: Gynecologic cancer cell panel viability, ATPlite luminescence, 48 h; series mostly up to 57.5 µM. The method in brief:
as §2

The test system of another experiment is HeLa. Described as above. The note with it: Gynecologic cancer cell panel viability, ATPlite luminescence, 48 h; series mostly up to 57.5 µM. Summed up: as §2
Another experiment deals with Hek293T. Described as above. The conditions noted are these: Gynecologic cancer cell panel viability, ATPlite luminescence, 48 h, control line for the selectivity index; series mostly up to 57.5 µM. The method in brief:
as §2

Another experiment relates to OV90. The description is as above. The conditions noted are these: Gynecologic cancer cell panel viability, ATPlite luminescence, 48 h; series mostly up to 57.5 µM. The method in brief:
as §2

For the next experiment, the system named is Tov-21-G. The experiment is described as above. The note with it: Gynecologic cancer cell panel viability, ATPlite luminescence, 48 h; series mostly up to 57.5 µM. The method in brief: as §2
Experiment [1] in a line: qHTS assay to identify inhibitors of the type 1 interferon - major histocompatibility complex class I in skeletal muscle: Counter screen cell viability and HiBit confirmation (AID 1347412). Also: nearly all actives have a fitted effect of over 60% in size. The note with it: iHSKM muscle cells + IFN-b, HiBiT or CellTiter-Glo, 24 h; Potency: HiBiT; Viability, at 45.9 µM (top of the series). The method in brief: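 After 24 h with human IFN-beta (4 ng/ml) and compound titrations (top 46 uM final, 1:3, 12 points), HLA-B HiBit myoblasts were lysed for either Nano-Glo HiBiT luminescence or CellTiter Glo viability on paired plates.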

Another experiment deals with MKL-1. The experiment in a line: qHTS assay to identify novel small-molecules to repurpose for Merkel cell carcinoma treatment (AID 1296009). Also: nearly all actives have a fitted effect of over 60% in size. The conditions noted are these: MCC and control cell lines, CellTiter-Glo viability, 72 h; series mostly up to 46 µM. Summed up: as §1
A further experiment has as its system NIH3T3. Described as above. The note with it: MCC and control cell lines, CellTiter-Glo viability, 72 h; at 44.8 µM (top of the series) unless noted. Summed up:
as §1

For another experiment, the system named is UISO. The experiment is described as above. The conditions noted are these: MCC and control cell lines, CellTiter-Glo viability, 72 h; series mostly up to 46 µM. The method in brief: as §1
The next experiment concerns JEG-3. As to the kind of experiment: Primary qHTS to identify gynecologic anti-cancer compounds using libraries of approved drugs and bioactive compounds (AID 1345084). Also: nearly all actives have a fitted effect of over 55% in size. The note with it: Gynecologic cancer cell panel viability, ATPlite luminescence, 48 h; series mostly up to 57.5 µM. Summed up: as §2
The subject of the next experiment is Tov112D. The experiment is described as above. The note with it: Gynecologic cancer cell panel viability, ATPlite luminescence, 48 h; series mostly up to 57.5 µM. The method in brief:
as §2

For the next experiment, the system named is C33A. Described as above. The note with it: Gynecologic cancer cell panel viability, ATPlite luminescence, 48 h; series mostly up to 57.5 µM. The method in brief:
as §2

Another experiment concerns SKOV3. The description is as above. The note with it: Gynecologic cancer cell panel viability, ATPlite luminescence, 48 h; series mostly up to 57.5 µM. The method in brief: as §2
For the next experiment, the system named is PA-1. The experiment is described as above. The note with it: Gynecologic cancer cell panel viability, ATPlite luminescence, 48 h; series mostly up to 57.5 µM. Summed up: as §2

The structures appear in SMILES notation. Results filed as inconclusive are left out. A number with no mark means an inactive call. The source made the active and inactive calls. Calls follow the shape of the dose curve; as a rule, active = well fitted curve in the direction sought with a large enough effect; inconclusive = small, poorly fitted or top-dose-only effect, or another doubt; inactive = no such curve, though single readings can be large; an effect the other way counts as inactive or inconclusive. Non-standard residues stand in square brackets, D forms with d. Residues, ends and D or L forms follow the SMILES beside them. *: point of attachment. Nva = CCC[C@H](N)C(=O)O; Cbz = O=C(OCc1ccccc1)*
Potency is read from the fitted curve at half-maximal effect.

For `CC(C)C[C@H](NC(=O)[C@@H](NC(=O)c1cccc(-c2ccccc2)n1)[C@@H](C)O)B(O)O`, the Potency was 264 nM (active) with MCC-13; 148 nM (active) in the experiment with MCC-26; 41.8 nM (active) in the experiment with MKL-2; 83.3 nM (active) in the experiment with WaGa; 112 nM (active) in the experiment on CASKI; 251 nM (active) in the experiment with Es-2. Moreover, the Potency is 631 nM (active) in the experiment on HeLa; 316 nM (active) in the experiment on Hek293T; 316 nM (active) in the experiment on OV90; 112 nM (active) in the experiment with Tov-21-G; 55.7 nM (active) in experiment [1].
As for `C[C@H](CCC(=O)O)[C@H]1CC[C@H]2[C@@H]3[C@H](O)C[C@@H]4C[C@H](O)CC[C@]4(C)[C@@H]3CC[C@]12C`, the Potency result in the experiment with MCC-13, in the experiment on MKL-1, in the experiment on MKL-2, in the experiment on UISO and in the experiment with WaGa was “inactive” each time. In addition, the result in the experiment with NIH3T3 was inactive.
`CC(=O)C1=C(O)C=C2Oc3c(C(C)=O)c(O)c(C)c(O)c3C2(C)C1=O` (stereo not drawn): the Potency result in the experiment with MCC-13, with MKL-1, with MKL-2, in the experiment with UISO and in the experiment with WaGa was “inactive” each time. Also, the outcome in the experiment on NIH3T3 was inactive.
Turning to `CCOc1cc2c(c(F)c1OCC)C(=N)N(CC(=O)c1cc(N3CCOCC3)c(OC)c(C(C)(C)C)c1)C2`, the Potency result with MCC-13, in the experiment on MCC-26, with WaGa, in the experiment with CASKI, with Es-2 and in the experiment with HeLa was “inactive” in each case. Moreover, the Potency entry in the experiment with Hek293T, in the experiment with JEG-3, with Tov-21-G and in the experiment with Tov112D was “inactive” each time.
Consider `CC(N[C@H]1CCCC[C@H]1NC(=O)c1ccc(Cl)cc1)c1cccc2ccccc12` (stereo partly drawn), for which the Potency entry in the experiment with MCC-13, in the experiment on MCC-26 and with UISO was “inactive” each time. Also, in the experiment with MKL-2, the Potency was 418 nM (active).
In the case of `COc1cc([C@@H]2c3cc4c(cc3[C@@H](O[C@@H]3O[C@@H]5CO[C@@H](c6cccs6)O[C@@H]5[C@H](O)[C@@H]3O)[C@H]3COC(=O)[C@H]23)OCO4)cc(OC)c1O`, the Potency is 1660 nM (active) in the experiment with MCC-13, 235 nM (active) with MKL-1, 118 nM (active) with MKL-2 and 1870 nM (active) with UISO.
`Cn1cc(-c2cnn3c(N)c(Br)c([C@H]4CCCNC4)nc23)cn1`: the Potency entry in the experiment with MCC-13 and in the experiment on MCC-26 was “inactive” in each case. Moreover, the Potency in the experiment on MKL-2 and with WaGa was 1320 nM (active) throughout.
Turning to `N#CC(=Cc1ccc(O)c(O)c1)C(=O)NCc1ccccc1`, the Potency entry in the experiment on MCC-13, in the experiment with MCC-26 and in the experiment with MKL-2 was “inactive” each time.
In the case of `OC[C@H]1OC(O)C[C@@H](O)[C@H]1O` (stereo partly drawn), the Potency entry with MCC-13, in the experiment on MKL-1, in the experiment on MKL-2, in the experiment on UISO and with WaGa was “inactive” throughout. In the experiment with NIH3T3, the result was inactive.
As for `CN(C)CC(=O)N1CCC(c2ccc(NC(=O)c3ncc(C#N)[nH]3)c(C3=CCCCC3)c2)CC1`, the Potency entry with MCC-13, in the experiment on MCC-26, in the experiment on MKL-2, in the experiment with UISO, in the experiment with C33A and with CASKI was “inactive” throughout. The Potency result with Es-2, in the experiment with HeLa, in the experiment with Hek293T, in the experiment with JEG-3, in the experiment with OV90 and in the experiment with SKOV3 was “inactive” throughout. In the experiment with Tov-21-G, the Potency entry was “inactive”.
Take `COc1ccc(S(=O)(=O)Nc2cc(-c3c(O)ccc4ccccc34)c(O)c3ccccc23)cc1`: the Potency result with MCC-13 and in the experiment on MCC-26 was “inactive” in each case. Further, the Potency in the experiment on MKL-2 was 26400 nM (active); in the experiment on UISO, 166 nM (active). Further, the call in the experiment on NIH3T3 was inactive.
Take `OCCNC1CCCc2c1[nH]c1ccc(-c3ccccc3)cc21` (stereo not drawn): the Potency result with MCC-13, in the experiment on MCC-26, in the experiment with Es-2, in the experiment on Hek293T, in the experiment on JEG-3 and with OV90 was “inactive” in each case. In addition, the Potency entry (in the experiment with Tov-21-G; in the experiment with Tov112D; in experiment [1]) was “inactive” throughout. The Potency was 26400 nM (active) in the experiment on MKL-2, 8910 nM (active) in the experiment with HeLa and 20000 nM (active) with PA-1.
For `CC(=O)SCC(Cc1ccccc1)C(=O)NCC(=O)OCc1ccccc1` (stereo not drawn), the Potency entry in the experiment on MCC-13 and with MCC-26 was “inactive” throughout. For the same compound, the Potency in the experiment with MKL-2 was 209 nM (active); with UISO, 14800 nM (active).
As to `O=C(C=CC=Cc1ccc2c(c1)OCO2)N1CCCCC1`, the Potency result in the experiment on MCC-13, in the experiment with MKL-1, in the experiment on MKL-2, with UISO and with WaGa was “inactive” each time. In addition, the call in the experiment with NIH3T3 was inactive.
Take `C[C@@H]1C(=O)O[C@H]2CC34[C@H]5C[C@@H](C(C)(C)C)C36[C@H](OC(=O)[C@@H]6O)O[C@@]4(C(=O)O5)[C@]21O` (stereo partly drawn): the Potency result with MCC-13, in the experiment with MCC-26 and in the experiment on UISO was “inactive” in each case. Besides, in the experiment with NIH3T3, the compound was classed as inactive.
As for `Cn1cnc(=N)c2[nH]cnc21`, the Potency with MCC-13 is 14800 nM (active); in the experiment with MKL-1, 7430 nM (active); in the experiment on MKL-2, 209 nM (active); in the experiment with UISO, 5260 nM (active); in the experiment on WaGa, 296 nM (active).
On to `CN1CCc2c(c3ccccc3n2Cc2ccc(C(=O)NO)cc2)C1`, for which the Potency result in the experiment on MCC-13, in the experiment with MCC-26, in the experiment on C33A, in the experiment with CASKI, in the experiment on Es-2 and in the experiment with HeLa was “inactive” throughout. Besides, the Potency entry with Hek293T, in the experiment with JEG-3, with OV90, in the experiment on SKOV3 and in the experiment on Tov112D was “inactive” in each case. Moreover, in the experiment on WaGa, the Potency is 20900 nM (active).
Regarding `CCC[C@@H](C=O)NC(=O)[C@H](CC(C)C)NC(=O)[C@H](CC(C)C)NC(=O)OCc1ccccc1` (Cbz-Leu-Leu-[Nva]-aldehyde), the Potency in the experiment with MCC-13 was 3320 nM (active); in the experiment on MKL-1 it was 1320 nM (active); in the experiment on MKL-2, 833 nM (active); in the experiment on UISO, 2640 nM (active); with WaGa, 833 nM (active).
On to `CCS(=O)(=O)Nc1ccc2[nH]c(O)c(C(=Nc3ccc(CN4CCCCC4)cc3)c3ccccc3)c2c1`, for which the Potency is 5260 nM (active) in the experiment with MCC-13, 1480 nM (active) in the experiment on MCC-26, 20900 nM (active) with UISO and 625 nM (active) in [1]. The Potency entry in the experiment on MKL-2 was “inactive”.
Regarding `CN(N=O)C(=O)N[C@H]1C(O)OC(CO)[C@@H](O)[C@H]1O` (stereo partly drawn), the Potency entry in the experiment on MCC-13, in the experiment with MKL-1, in the experiment with MKL-2, in the experiment on UISO and with WaGa was “inactive” each time.
As for `C=CC(=O)Nc1cc(NC(=O)c2ccc(C)c(NC(=O)c3ccno3)c2)cc(C(F)(F)F)c1`, the Potency entry in the experiment with MCC-13 and with MCC-26 was “inactive” in each case. For the same compound, the Potency with WaGa is 18700 nM (active).
